Source: PubChem
Hits are enriched below; roughly 6.2% of the tested compounds scored in any of these assays.
ATXN2 expr inh: ATXN2 expression inhibition; HEK-293 ATXN2-luciferase reporter, luminescence, 24 h; 0.72% of 360,000 active; Potency, µM (highest dose often 57 µM), for the others: at the highest dose activity change, negative = inhibition, usual class: inhibitors; AID 1745845; also: % is scaled to controls: 0 for no effect and ±100 for the full control effect; nearly all actives have a fitted effect of over 55% in size
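qHTS (up to 57 uM final) was run with 24 h compound exposure of reporter cells at 37 °C. Each well was multiplexed: SteadyGlo luminescence measured ATXN2-luciferase expression after a fluorogenic Gly-Phe-AFC viability readout (25 uM final).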
KB-3-1 tox: kills parental KB-3-1 adenocarcinoma cells; KB-3-1 viability, CellTiter-Glo ATP luminescence, 72 h; Potency, µM (titrated, usually from 46.1 µM), most hits filed as cytotoxic; 1.4% of 400,000 active; AID 1347075; also: % is scaled to controls: 0 for no effect and ±100 for the full control effect; nearly all actives have a fitted effect of over 60% in size
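Cells are dispensed, compounds pinned in, plates held at 37 °C for 72 h, then CellTiter-Glo is added and luminescence read after 10 minutes. Cell line: parental KB-3-1 in phenol-red-free DMEM, 10% FBS.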
KB-V1 cytotox: kills drug-selected multidrug resistant KB-V1 cells | 3.4% of 400,000 active | KB-V1 MDR cells viability, CellTiter-Glo, 72 h | AID 1347076 | Potency, µM (doses to about 46.1 µM), usual class: cytotoxic; also: % is scaled to controls: 0 for no effect and ±100 for the full control effect; nearly all actives have a fitted effect of over 60% in size
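Following 72 h at 37 degrees C with compound, KB-V1 cell viability was read by CellTiter-Glo luminescence, medium being phenol-red-free DMEM plus 10% FBS; concentration-response parameters came from normalized, curve-fitted qHTS data.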
S2 tox: viability counter-screen for ATXN expression inhibitors; S2 cells (HEK-293 line with an ATXN2-luciferase reporter) viability, CellTiter-Fluor protease fluorescence, 24 h; Potency, µM (doses to about 56.7 µM), most hits filed as cytotoxic; 0.49% of 400,000 active; also: nearly all actives have a fitted effect of over 40% in size
HT1080-NT tox: kills 2HG-producing HT-1080-NT fibrosarcoma cells | HT-1080-NT fibrosarcoma viability, CellTiter-Glo ATP luminescence, 48 h | Potency, µM (titrated, usually from 46.1 µM), for the others: at the top dose activity, negative = less viability, usual class: cytotoxic | 1.6% of 360,000 active | AID 686970;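 also: NT is the 2HG producing partner of a matched IDH1 knockdown line; 0% = DMSO-treated cells and -100% = media-only wells without cells; nearly all actives have a fitted effect of over 55% in size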
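HT-1080-NT fibrosarcoma cells (2HG-overproducing), 750 cells/well in RPMI with 5% FBS, dosed after 2 h and incubated 48 h at 37C. CellTiter-Glo luminescence normalized to DMSO and no-cell wells; concentration-response curves fitted and classed.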
HT1080 IDH1KD tx: kills HT-1080 cells with IDH1 knockdown | HT-1080 IDH1 knockdown viability, ATP luminescence, 48 h | 2% of 360,000 active | Potency, µM (series often up to 46.1 µM), inactives show at the top dose activity, negative = toxicity, actives largely listed as cytotoxic;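 also: 0% = DMSO wells and -100% = cell-free medium wells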
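Luminescent ATP read-out (CellTiter-Glo, 10 min at room temperature) after 48 h compound exposure at 37 °C gave viability of IDH1-knockdown HT-1080 cells. Activity was normalised to DMSO and cell-free wells, then fitted as concentration-response curves.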
The depositor's hits bear a star; i = inactive; ? = inconclusive; nt = not tested or not shown. Calls follow the shape of the dose curve; as a rule, active = well fitted curve in the direction sought with a large enough effect; inconclusive = small, poorly fitted or top-dose-only effect, or another doubt; inactive = no such curve, though single readings can be large; an effect the other way counts as inactive or inconclusive. Potency is read from the fitted curve at half-maximal effect.

SMILES	ATXN2 expr inh	KB-3-1 tox	KB-V1 cytotox	S2 tox	HT1080-NT tox	HT1080 IDH1KD tx
c1ccc(C2=Nc3c(ccc4ccccc34)C(c3ccncc3)=NN2)cc1	?	?	?	nt	?	21µM*
Fc1cccc(NC(=S)NNc2c3ccccc3nc3ccccc23)c1	-13%	?	?	?	?	21µM*
COc1cc(SSc2cc(OC)cc([N+](=O)[O-])c2N)c(N)c([N+](=O)[O-])c1	nt	?	?	7.9µM*	-1%	-12%
CCOCCCNC(=O)c1ccc2c(=O)n(CCc3ccccc3)c(=O)[nH]c2c1	10%	i	i	i	nt	nt
CC(C(=O)NCc1ccccc1F)n1ccc2cc(S(=O)(=O)N3CCCC3)ccc21 (centres undefined)	-18%	i	i	?	nt	nt
Cc1cccc(-n2c(Cc3ccccc3)nnc2SCc2ccc([N+](=O)[O-])cc2)c1	-12%	?	7.3µM*	i	-2%	-11%
COc1ccccc1-c1ccc(C(=O)N(C)CC2COCCO2)c(N2CCN(c3ccccc3F)CC2)n1 (centres undefined)	nt	nt	nt	i	nt	nt
C(=C\c1ccccc1)/CNn1cnnc1	0%	i	?	i	10%	?
Cc1ccc(C)c(C(=O)NCCN(C)C)c1	-1%	i	i	i	18%	21%
O=c1[nH]c(/C(Cl)=C/c2cc(Cl)ccc2O)nc2cc(Cl)ccc12	-12%	?	15µM*	?	-1%	-2%
CCCCc1c(Cc2ccccc2)ncn1CCc1ccccc1OC	14µM*	21µM*	18µM*	nt	?	18µM*
CC(Sc1nc2cc([N+](=O)[O-])ccc2n1-c1ccc(F)cc1)C(=O)NCc1ccc2c(c1)OCO2 (centres undefined)	-6%	i	5.8µM*	?	-2%	-12%
COc1ccc(N2CCN(C3(c4ccccc4)C(=O)c4ccccc4C3=O)CC2)cc1	-5%	i	i	i	nt	nt
Cc1ccc(S(=O)(=O)NCCCN(C)C)cc1	7%	i	i	i	2%	11%
CC(=O)OCC(=O)[C@H]1CC[C@H]2[C@@H]3CC=C4C[C@@H](O)CC[C@]4(C)[C@H]3CC[C@]12C	7%	i	?	i	27%	1%
C=CCN1C(=O)/C(=C/c2ccc(O)c(OC)c2)S/C1=N/c1nccs1	-6%	i	15µM*	i	-2%	?
CC1CC(C)CN(C(=O)c2cccc(S(=O)(=O)NCc3ccccc3)c2)C1 (centres undefined)	-22%	i	i	i	-6%	-3%
CCNc1nc2c(c(=O)n(C)c(=O)n2C)n1CC(O)COc1ccccc1 (centres undefined)	-6%	?	5.2µM*	i	nt	nt
CCCCNC(=S)NNC(=O)c1ccncc1	5%	i	i	i	9%	14%
CCCCCn1c(=N)c(S(=O)(=O)c2ccccc2)cc2c(=O)n3cccc(C)c3nc21	-7%	i	i	?	nt	nt
Nc1c(C(=O)Nc2ccccc2Cl)c2ccccn2c1C(=O)c1ccccc1	4%	i	i	i	nt	nt
Fc1ccccc1/C=C1\CCCC2=C1Nc1nnnn1C2c1ccccc1F (centres undefined)	-5%	i	i	i	13µM*	10µM*
N#Cc1ccc(OCC(O)CN2CCN(c3ncc(C(F)(F)F)cc3Cl)CC2)cc1 (centres undefined)	?	15µM*	7.3µM*	i	?	?
COc1cc(NC(=O)CCCl)cc(-n2cnnn2)c1	0%	i	i	i	1%	-5%
COc1ccc(NC(=O)c2ccc(COCC(F)(F)F)cc2)cc1OC	9%	i	21µM*	i	8%	-2%
SMILES	ATXN2 expr inh	KB-3-1 tox	KB-V1 cytotox	S2 tox	HT1080-NT tox	HT1080 IDH1KD tx
COc1cccc(C2c3cc4c(cc3OC(C)(N3CCCC3)C2C)OCO4)c1O (centres undefined)	3%	?	16µM*	i	?	?
Cc1ccnc(NC(=O)c2ccccc2NC(=O)c2ccccc2)c1	10%	i	i	i	-2%	13%
CCCCNCC1C(Oc2ccc(Cl)cc2)C(=O)N1c1ccccc1C (centres undefined)	-22%	i	i	i	?	23µM*
COc1ccc(-n2nnnc2SC(C)C(=O)NC2CCCC2)cc1 (centres undefined)	nt	i	i	i	2%	-1%
Cc1ccc(Cl)cc1NC(=O)c1sc2nc(-c3ccccc3)cn2c1C	7%	i	i	i	nt	nt
O=C(Nc1cccc(N2CCC(NCc3cnn(-c4ccccc4)n3)CC2)c1)c1cccnc1	nt	nt	nt	i	nt	nt
CCCn1c(N)c(C(=O)CSc2nnc(Cc3ccccc3)o2)c(=O)n(C)c1=O	-34%	i	10µM*	?	-17%	?
Cn1nnnc1Sc1ncnc2scc(-c3cccc4ccccc34)c12	?	16µM*	i	?	nt	nt
Cc1ccc(S(=O)(=O)N(C)Cc2ccc(C(=O)NN=C(CC(C)C)CC(C)C)cc2)cc1	-25%	?	2.3µM*	?	5%	-21%
Nc1cc(=O)[nH]c(SCCSc2ccccc2F)n1	-5%	?	?	i	-10%	-2%
Cc1cc(C)nc(SCC(=O)NC2=NN=C(c3ccc(Br)cc3)CS2)n1	?	?	i	32µM*	22µM*	16µM*
Cc1cccc(NC(=O)C2CCN(c3nccc(C)n3)CC2)c1	0%	i	15µM*	i	6%	5%
O=c1nc(N/N=C/c2ccccn2)cn[nH]1	6.3µM*	?	i	i	?	?
COC(=O)c1c(OCc2ccccn2)cc(=O)n2c1CCN(Cc1ccc3nsnc3c1)CC2	nt	nt	nt	i	nt	nt
CC(C)CCNC(=O)C1CCC(Cn2c(=O)c3sccc3n(CC(=O)NC(C)C)c2=O)CC1 (centres undefined)	0%	i	i	i	nt	nt
O=C(NCC1Cc2cccc(-c3cnccn3)c2O1)c1ccc(F)c(Cl)c1 (centres undefined)	nt	nt	nt	i	nt	nt
